Bioassay records: PubChem BioAssay, The Scripps Research Institute Molecular Screening Center
An excerpt weighted towards active compounds, which were near 1.8% of everything screened.
PME-1 primary: blocks human protein phosphatase methylesterase 1 | inhibition, % at 5.9 µM | hit rate 0.53% among 320,000 | recombinant PME-1, FP-Rh probe fluorescence polarization;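 active = inhibition above the campaign mean of all compounds plus 3 SD, cut at about 26% in these data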;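 also: competitive labeling of PME-1 active site by serine hydrolase directed probe; inhibitors block probe labeling so polarization falls and inhibition rises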
Target sequence (Q9Y570 whole entry, looked up): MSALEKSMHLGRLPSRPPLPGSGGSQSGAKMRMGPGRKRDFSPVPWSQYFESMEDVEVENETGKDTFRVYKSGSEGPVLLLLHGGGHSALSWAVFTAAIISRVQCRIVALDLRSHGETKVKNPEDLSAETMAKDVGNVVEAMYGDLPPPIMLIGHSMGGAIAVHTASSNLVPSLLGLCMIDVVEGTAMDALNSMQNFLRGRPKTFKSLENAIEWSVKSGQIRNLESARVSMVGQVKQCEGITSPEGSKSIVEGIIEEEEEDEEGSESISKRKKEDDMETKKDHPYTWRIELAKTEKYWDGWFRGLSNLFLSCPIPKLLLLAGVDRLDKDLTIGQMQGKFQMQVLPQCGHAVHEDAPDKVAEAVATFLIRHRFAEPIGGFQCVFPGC
PAD4 FP inh: blocks human protein arginine deiminase 4 | hit rate 0.41% among 330,000 | inhibition, % at 6.36 µM | recombinant PAD4, RCA probe fluorescence polarization | Q9UM07;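 active = percent inhibition above a cutoff equal to the mean of all tested compounds plus 3 SD, cut at about 15% in these data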
LYPLA2 inh: LYPLA2 (human) inhibition in PME1 counter-screen. O95372. recombinant LYPLA2, FP-Rh probe fluorescence polarization. inhibition, % at 5.9 µM. hit rate 0.38% among 320,000;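 active = inhibition above the screen-wide mean plus 3 SD, limit set per campaign, cut at about 26% in these data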
Fam108B inh: counter-screen for RBBP9 inhibitors: inhibitors of mouse Fam108B | recombinant Fam108B, FP-Rh probe fluorescence polarization | hit rate 0.33% among 300,000 | inhibition, % at 9.51 µM;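 active = inhibition above the screen mean inhibition plus 3 SD, computed separately per campaign, cut at about 18% in these data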;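 also: inhibitors lower polarization as less probe binds the enzyme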
LYPLA1 inh: LYPLA1 (human) inhibition in PME1 counter-screen | O75608 | recombinant LYPLA1, FP-Rh probe fluorescence polarization | inhibition, % at 5.9 µM | hit rate 0.16% among 320,000;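 active = inhibition above the mean of all tested compounds plus 3 SD, set per campaign, cut at about 14% in these data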;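 also: inhibitors block serine hydrolase probe labeling of LYPLA1 so polarization falls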
GSTO1 inh: counter-screen for RBBP9 inhibitors: inhibitors of human GSTO1; P78417; recombinant GSTO1, activity-based probe fluorescence polarization; inhibition, % at 5.96 µM; hit rate 1.1% among 300,000; AID 1974;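 active = inhibition above the campaign mean inhibition plus 3 SD, cut at about 35% in these data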
LYPLA2 conf: LYPLA2 (human) inhibition, confirmation counter-screen | hit rate 72% among 1,100 | inhibition, % at 5.9 µM | AID 2232 | recombinant LYPLA2, FP-Rh probe fluorescence polarization | shares compounds with LYPLA2 inh;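 active = mean inhibition across replicates above the hit cutoff set in the primary screen, cut at about 26% in these data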;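 also: blocked labeling of the enzyme by serine hydrolase FP-Rh probe lowers polarization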
Each line names hits and unclear results; the compound was inactive in the other large screens (follow-up assays come after a bar, where shown).

COCC(=O)N(Cc1cc2ccc(C)cc2[nH]c1=O)c1ccc(OC)cc1	none
Cc1ccc(-n2c(C)cc(C(=O)COc3cccnc3[N+](=O)[O-])c2C)cc1	LYPLA2 inh 31 | LYPLA2 conf inactive
Cc1ncc([N+](=O)[O-])n1CC(=O)Nc1ccccc1	LYPLA2 inh 32.0 | LYPLA2 conf 38.0
O=C(OCc1ccc([N+](=O)[O-])cc1)c1cc(S(=O)(=O)N2CCCCC2)ccc1N1CCOCC1	LYPLA2 inh 27.5 | LYPLA2 conf 32.8
CC(=O)c1ccc(N2CCN(C(=O)C3CCN(S(=O)(=O)Cc4ccccc4)CC3)CC2)cc1	LYPLA2 inh 36 | LYPLA2 conf 33
Cn1nc([N+](=O)[O-])c(C(C#N)c2ccccn2)c(Cl)c1=O (stereo unspecified)	none
Fc1ccccc1COc1ccc(Br)cc1CNCc1ccncc1	LYPLA2 inh 27 | LYPLA2 conf inactive
C=CCNC(=S)Nc1ccc2nsnc2c1	none
COc1ccc(/C=C2\SC(=S)N(CCC(=O)Nc3cccc(O)c3)C2=O)cc1OC	none
COc1ccc(/C=C2\SC(=O)N(CC(=O)Nc3cccc(C)c3)C2=O)cc1O	LYPLA2 inh 41 | LYPLA2 conf 38
Cc1ccccc1NC(=O)Nc1ccccc1C(=O)NCc1ccccc1	none
Cc1cccc(C)c1NC(=O)CNC(=O)c1ccc(N2CCCC2=O)cc1	none (no result: Fam108B inh, GSTO1 inh)
CCN(C(=O)CSc1nc2ccccc2[nH]1)C1CCS(=O)(=O)C1 (stereo unspecified)	none (no result: PME-1 primary, LYPLA2 inh, Fam108B inh, LYPLA1 inh, GSTO1 inh)
COc1ccc(-c2cc(CCC(=O)N3CCN(c4cc(C)ccc4C)CC3)on2)cc1	none (no result: PME-1 primary, LYPLA2 inh, Fam108B inh, LYPLA1 inh, GSTO1 inh)
CC(C)(C)OC(=O)N1CCN(C(=O)c2ncn(Cc3ccccc3)c2C(=O)N2CCN(C(=O)OC(C)(C)C)CC2)CC1	none (no result: Fam108B inh, GSTO1 inh)
CC(CCc1ccccc1)NC(=O)CN1CCOc2ccccc21 (stereo unspecified)	none
Cc1nnc(SCC(=O)c2ccc([N+](=O)[O-])cc2)s1	none
Cn1c(=O)oc2cc(S(=O)(=O)N3CCC(C(=O)N4CCN(c5ccc(F)cc5)CC4)CC3)ccc21	LYPLA2 inh 44 | LYPLA2 conf 39
COc1ccc(N2CCN(C(=O)C3CCN(S(=O)(=O)c4ccc5c(c4)oc(=O)n5C)CC3)CC2)cc1	LYPLA2 inh 32 | LYPLA2 conf 41
C[n+]1ccn(CC(=O)c2cc(C(C)(C)C)c(O)c(C(C)(C)C)c2)c1	none
Cc1ccc(OCCOC(=O)c2cc(S(=O)(=O)N3CCCCC3)ccc2N2CCOCC2)cc1	LYPLA2 inh 28.9 (no result: Fam108B inh, GSTO1 inh) | LYPLA2 conf 31.1
COc1c(Cl)cc(C(=O)NN)cc1Cl	none
COC(=O)c1ccc(NC(=O)C(=O)N2CCN(C(=S)Nc3ccc(C)cc3)CC2)cc1	LYPLA2 inh 48 | LYPLA2 conf 54
CCOc1ccccc1N1CCN(C(=O)CCCN2C(=O)c3cccc4cccc(c34)C2=O)CC1	none
Cc1ccc(NC(=O)C(=O)Nc2ccc(C)cn2)nc1	none
Cc1cc(C(=O)COc2cccnc2[N+](=O)[O-])c(C)n1-c1ccccc1F	LYPLA2 inh 28 | LYPLA2 conf inactive
CCN(C(=O)COC(=O)Cc1c[nH]c2ccccc12)c1c(N)n(Cc2ccccc2)c(=O)[nH]c1=O	none
Cc1ccc(C)c(N=Cc2cc3c(cc2[N+](=O)[O-])OCO3)c1	none
Cc1c(NS(=O)(=O)c2ccc(N)cc2)c(=O)n(-c2ccccc2)n1C	none
CCCCCCCCOC(=O)CCc1c(C)[nH]c(=S)[nH]c1=O	LYPLA2 inh 39 | LYPLA2 conf 30
CC(=O)N(C)C1=C(O)c2ccccc2C(=O)C1=O	none
Cc1ncc([N+](=O)[O-])n1CC(=O)Nc1ccc(Br)cc1	LYPLA2 inh 45.9 | LYPLA2 conf 38.5
Cc1cc(N/N=C/c2cccc(Cl)c2)nc(-n2nc(C)cc2C)n1	none
COC(=O)c1ccc(NC(=O)Cn2c([N+](=O)[O-])cnc2C)cc1	none
COc1ccc(N2CCN(C(=O)CNS(=O)(=O)c3ccc(Br)s3)CC2)cc1	LYPLA2 inh 27 | LYPLA2 conf 33
Cc1cc(=O)oc2cc(Oc3ccc(C(N)=O)cc3[N+](=O)[O-])ccc12	LYPLA2 inh 33 | LYPLA2 conf 26
